Laboratory results taken from the supplement of paper PMC10646978.
± gives the standard deviation.

Tests used:
Conditions in all cases: modulator concentration 10 µM
[1] = test system: RAW-Dual (murine macrophage reporter line); experiment: NF-kB reporter (SEAP) activity fold change vs agonist alone; higher = enhanced NF-kB activity
Outline: (§1)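 Overnight stimulation with a PRR agonist followed pre-incubation for 1 hour at 37 °C with compound at 10 μM final. This was done in RAW-Dual murine macrophage reporter cells seeded at 50 000 per well in 384-well plates. NF-κB (SEAP, QUANTI-Blue absorbance at 620 nm) and IRF (Lucia luciferase, QUANTI-Luc luminescence) were read from the supernatant. Each reporter's fold change relative to the mean agonist-only control on the same plate was averaged over replicate plates.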

[2] = test system: RAW-Dual (murine macrophage reporter line); experiment: IRF reporter (Lucia luciferase) activity fold change vs agonist alone; higher = enhanced IRF activity
Outline: as §1

[3] = test system: RAW-Dual (murine macrophage reporter line); experiment: viability score (confluency relative to resting cells, overnight) (fraction); higher = more viable, active = viable (0.7 or more)
Outline: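 RAW-Dual macrophages in 384-well plates were incubated overnight with compound, final concentration 10 μM. Confluency images from IncuCyte were processed in IncuCyte software into two masks covering all imaged wells. The viability score is each well's confluency relative to resting cells, and a compound met the cutoff when both masks exceeded 70% of resting cells.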

[4] = agonist: CpG ODN 1826 0.5 ug/mL

| Structure (SMILES) | NF-kB reporter [1, 4] | NF-kB reporter ([1]; agonist: LPS 0.1 ug/mL) | NF-kB reporter ([1]; agonist: MPLA […]) | IRF reporter ([2]; agonist: 3'3'-cGAMP 10 ug/mL) | IRF reporter ([2]; agonist: LPS 0.1 ug/mL) | IRF reporter ([2]; agonist: MPLA […]) | viability score [3] |
| --- | --- | --- | --- | --- | --- | --- | --- |
| CCCN1CCC(NCCc2cccc(Cl)c2)CC1 | 0.11 ± 0.018 | 0.9 ± 0.14 | 1.18 ± 0.091 | 0.704 ± 0.045 | 1.13 ± 0.18 | 1.13 ± 0.17 | 1 (active) |
| COc1cccc(CC(=O)N2CCC(Oc3ccc4ccccc4n3)C2)c1 (centres undefined) | 0.762 ± 0.04 | 1.18 ± 0.14 | 1 ± 0.077 | 0.938 ± 0.056 | 1.18 ± 0.14 | 1.24 ± 0.25 | 1 (active) |
| COc1ccc(Cl)cc1NS(=O)(=O)c1c(C)cc(C)cc1C | 0.993 ± 0.14 | 0.937 ± 0.062 | 1.46 ± 0.12 | 1.24 ± 0.11 | 1.16 ± 0.11 | 1.04 ± 0.12 | 0.982 (active) |
| NCC(O)(c1ccc(Cl)cc1)c1ccc(Cl)cc1 | 0.85 ± 0.14 | 1.12 ± 0.12 | 1.03 ± 0.11 | 1.01 ± 0.036 | 1.32 ± 0.25 | 1.41 ± 0.22 | 0.996 (active) |
| Nc1ncnc2c1ncn2C1OC(CO)C(O)C1O (centres undefined) | 0.951 ± 0.078 | 0.93 ± 0.079 | 1.29 ± 0.13 | 1.15 ± 0.043 | 1.2 ± 0.22 | 1.23 ± 0.27 | 1.04 (active) |
| O=C(Nc1ccc(F)c([N+](=O)[O-])c1)c1cccs1 | 1.07 ± 0.072 | 1.2 ± 0.098 | 1.11 ± 0.067 | 0.964 ± 0.037 | 1.61 ± 0.14 | 1.37 ± 0.13 | 0.975 (active) |
| COc1cc(C(C)=O)ccc1OCCCN1CCC(c2noc3cc(F)ccc23)CC1 | 0.986 ± 0.15 | 1.17 ± 0.31 | 0.924 ± 0.056 | 0.834 ± 0.027 | 1.19 ± 0.2 | 1.12 ± 0.11 | 0.991 (active) |
| COC(=O)Nc1nc2cc(C(=O)c3ccccc3)ccc2[nH]1 | 1.96 ± 0.28 | 1.23 ± 0.23 | 1.31 ± 0.13 | 0.093 ± 0.0033 | 1.04 ± 0.19 | 1.6 ± 0.22 | 0.661 (inactive) |
| CC(O)(CNC(=O)CSc1ccc(F)cc1)c1ccc(-c2ccccc2)cc1 (centres undefined) | 1.02 ± 0.067 | 0.973 ± 0.092 | 0.935 ± 0.038 | 0.685 ± 0.049 | 1.11 ± 0.072 | 0.921 ± 0.1 | 0.992 (active) |
| Nc1nnc(C(=O)O)[nH]1 | 1.04 ± 0.083 | 1.14 ± 0.08 | 1.03 ± 0.043 | 1.06 ± 0.2 | 1.03 ± 0.1 | 1.23 ± 0.19 | 1 (active) |
| Cc1ccc(O)c(N=Nc2ccc(S(=O)(=O)O)cc2)c1 | 1.17 ± 0.11 | 1.15 ± 0.085 | 1.07 ± 0.043 | 1.01 ± 0.12 | 1.08 ± 0.16 | 1.07 ± 0.15 | 1.01 (active) |
| CC1=CC(=O)c2ccccc2C1=O | 2.29 ± 0.12 | 1.31 ± 0.11 | 1.81 ± 0.2 | 0.357 ± 0.023 | 3.57 ± 0.25 | 1.33 ± 0.4 | 0.0798 (inactive) |
| CCCCc1ncc(/C=C(\Cc2cccs2)C(=O)O)n1Cc1ccc(C(=O)O)cc1.CS(=O)(=O)O | 1.08 ± 0.081 | 1.11 ± 0.055 | 1.03 ± 0.039 | 0.927 ± 0.062 | 0.973 ± 0.077 | 0.836 ± 0.079 | 1 (active) |
| CC1CCN(c2nccnc2Oc2ccc(C(=O)N3CCN(c4ccc(F)cc4)CC3)cc2)CC1 | 0.803 ± 0.071 | 1.1 ± 0.062 | 0.709 ± 0.047 | 0.684 ± 0.032 | 1.26 ± 0.18 | 1.11 ± 0.07 | 0.964 (active) |
| O=C1OC(c2ccc3ccccc3c2)=NC1=Cc1ccc(Cl)c([N+](=O)[O-])c1 | 0.973 ± 0.079 | 1.07 ± 0.067 | 0.881 ± 0.053 | 0.976 ± 0.03 | 1.53 ± 0.14 | 1.16 ± 0.2 | 1.01 (active) |
| CCN(CC)CCOC(=O)C(c1ccccc1)c1ccccc1.Cl | 0.913 ± 0.08 | 0.887 ± 0.067 | 0.965 ± 0.084 | 1.58 ± 0.074 | 1.29 ± 0.12 | 1.49 ± 0.12 | 0.941 (active) |
| O=C(CCCCCN1C(=O)c2cccc3cccc(c23)C1=O)NCCO | 0.954 ± 0.082 | 1.01 ± 0.082 | 0.872 ± 0.074 | 0.886 ± 0.036 | 1.29 ± 0.086 | 1.19 ± 0.14 | 1 (active) |
| N#Cc1c(NC(NC(=O)c2cccs2)C(Cl)(Cl)Cl)sc2c1CCCC2 (centres undefined) | 0.669 ± 0.038 | 1.13 ± 0.076 | 0.878 ± 0.1 | 0.66 ± 0.022 | 0.694 ± 0.086 | 0.69 ± 0.073 | 0.986 (active) |
| Cc1nc(SCC(=O)N2CCCCCC2)[nH]c(=O)c1C | 1.15 ± 0.077 | 1.17 ± 0.14 | 0.909 ± 0.04 | 1 ± 0.064 | 1.07 ± 0.14 | 0.977 ± 0.3 | 1 (active) |
| CC(=NN1CCN(Cc2cccc3ccccc23)CC1)c1ccc(Br)cc1 | 1.08 ± 0.12 | 1.04 ± 0.071 | 1.08 ± 0.044 | 1 ± 0.13 | 1.05 ± 0.12 | 1.11 ± 0.29 | 1 (active) |
| CCCCCCOc1ccc(N2C(=O)CC(SC(=Nc3ccccc3)Nc3ccccc3)C2=O)cc1 (centres undefined) | 0.968 ± 0.08 | 1.07 ± 0.073 | 0.856 ± 0.05 | 0.937 ± 0.036 | 1.45 ± 0.092 | 1.23 ± 0.25 | 0.996 (active) |
| Nc1nc(N)nc(-c2cc(Cl)ccc2Cl)n1 | 0.906 ± 0.22 | 1 ± 0.052 | 1.05 ± 0.093 | 0.946 ± 0.052 | 1.18 ± 0.32 | 1.08 ± 0.17 | 0.986 (active) |
| CC(C)NC(=O)CCn1c(=O)c2cc(Cl)ccc2n2c(SCc3ccc(F)cc3)nnc12 | 0.992 ± 0.077 | 1.01 ± 0.093 | 1.1 ± 0.06 | 1.02 ± 0.056 | 1.15 ± 0.19 | 1.41 ± 0.39 | 0.964 (active) |
| O=C(NC(=S)Nc1ccc2[nH]c(=O)[nH]c2c1)c1ccc(F)cc1 | 0.943 ± 0.095 | 1.03 ± 0.066 | 0.933 ± 0.064 | 0.927 ± 0.032 | 1.26 ± 0.13 | 1.05 ± 0.16 | 1.01 (active) |
| CCOC(=O)C1=C(C)NC(C)=C(C(=O)OCC)C1c1ccc(N(C)C)cc1 | 1.14 ± 0.13 | 1.07 ± 0.071 | 1.24 ± 0.069 | 0.855 ± 0.16 | 1.04 ± 0.095 | 0.94 ± 0.24 | 0.996 (active) |
| CCCC1CCC(c2ccc(C(=O)NNC(=O)c3ccc(C4CCC(CCC)CC4)cc3)cc2)CC1 (centres undefined) | 0.984 ± 0.059 | 1.01 ± 0.07 | 0.936 ± 0.059 | 0.898 ± 0.035 | 1.43 ± 0.11 | 1.13 ± 0.21 | 1.01 (active) |
| CCCCOC(=O)C1=C(C)NC2=C(C(=O)CCC2)C1c1cccc(C(F)(F)F)c1 (centres undefined) | 0.981 ± 0.1 | 1.01 ± 0.057 | 0.939 ± 0.058 | 0.993 ± 0.025 | 1.56 ± 0.28 | 1.15 ± 0.17 | 1.01 (active) |
